Assay results as given in PubChem BioAssay (NCI).
This is part of a sample that, as a whole, favours compounds with a hit. Of some 79,000 tested, about 15% had one in any assay. Calls of active or inactive are those of the source. Rule as the data show it: active = growth inhibition above about 70%; inactive = the rest.

assay: NCI Yeast Anticancer Drug Screen. Data for the rad50 strain (AID 155);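 also: 0% = growth of vehicle-only cultures of the same strain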; conditions: S. cerevisiae rad50 strain growth inhibition; at 50.0 µM; stronger effect = higher value
In short: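 Yeast carrying a defined DNA repair defect were exposed to test compounds, and growth was compared with vehicle-treated controls to give percent inhibition.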

Row | SMILES | growth inhibition
1 | CC(C)Cn1cnc2c(Cl)nc3ccccc3c21 | -38.5% (inactive)
2 | COC(=O)c1nc(N)[nH]c(=O)c1CCCCCc1c(C(=O)OC)nc(N)[nH]c1=O | -4.8% (inactive)
3 | O=C(C(=O)N1CCc2ccccc21)c1c[nH]c2ccccc12 | 5.75% (inactive)
4 | CC(C)(N)C(=O)O | 1.2% (inactive)
5 | O=C(O)CCSc1ccc([N+](=O)[O-])cc1 | -7.3% (inactive)
6 | O=c1oc2ccc3ccccc3c2c2c1CCCCC2 | -13.9% (inactive)
7 | Cc1cc(C)c(S(=O)(=O)ONC(=O)OC(C)(C)C)c(C)c1 | 11.8% (inactive)
8 | O=C1CC2(CCCc3sccc32)C(=O)N1 (stereo not given) | -11.2% (inactive)
9 | CC1(c2cccc[n+]2Cc2ccccc2S(=O)(=O)[O-])OCCO1 | 5.5% (inactive)
10 | CCCc1cc(-c2ccc(-c3cc(CCC)c(C=O)[nH]3)s2)[nH]c1C=O | -19% (inactive)
11 | CCOC(OCC)C(=O)NC(C)c1ccc(O)c(OC)c1 (stereo not given) | -20.8% (inactive)
12 | CCCCCOC(=O)CC(CC(=O)OCCCCC)C(=O)OCCCCC | 14.3% (inactive)
13 | CCOc1ccc(CCC(=O)O)cc1 | 3.55% (inactive)
14 | O=C(CC(=O)N1N=C(n2ccc3ccccc32)CC1c1ccccc1)Nc1ccccc1Cl (stereo not given) | -13.6% (inactive)
15 | O=C1CSC(c2ccccc2Br)N1c1nncs1 (stereo not given) | -5.05% (inactive)
16 | CC/C(CC(C)CC)=N\O (stereo not given) | -17.4% (inactive)
17 | CCn1c2ccc(C=O)cc2c2cc([N+](=O)[O-])ccc21 | 6.25% (inactive)
18 | CCOc1c(N=Nc2ccccc2C)c(C)nn1C(N)=S | 18.1% (inactive)
19 | On1c(-c2ccccc2)c(-c2c(-c3ccccc3)n(O)c3ccccc23)c2ccccc21 | 0% (inactive)
20 | O=C1NC(=O)C(c2ccc(Cl)cc2)N1 (stereo not given) | 0% (inactive)

Row | SMILES | growth inhibition
21 | N#CC1(c2ccccc2)C(c2ccccc2)CC(O)(c2ccccc2)C(C(=O)c2ccccc2)C1c1ccccc1 (stereo not given) | 19.9% (inactive)
22 | C/C(Nc1ccc(Cl)cc1)=C1/CCOC1=O | 19.1% (inactive)
23 | CCOC(OCC)n1ncnc1NC(=S)NCc1ccccc1 | -15.4% (inactive)
24 | Fc1ccc(CC(F)F)cc1 | -2.55% (inactive)
25 | CC(=O)N(C)c1ccc(N)cc1 | 33.5% (inactive)
26 | C#CCOC(=O)C(N)CC(N)=O (stereo not given) | -13.8% (inactive)
27 | CCN(CC)CCCn1cnc2ncccc2c1=O | -12.3% (inactive)
28 | COCc1ccccc1P(c1ccccc1COC)c1ccccc1COC | 31% (inactive)
29 | COC(=O)C1=C(C(=O)OC)SC(=CC#CC=C2SC(C(=O)OC)=C(C(=O)OC)S2)S1 | 9.5% (inactive)
30 | ClC(=Nc1ccccc1)c1cc(Cl)ccn1 | 18.1% (inactive)
31 | COc1cccc(OC)c1NC(=O)NCCCl | -8.3% (inactive)
32 | O=S(=O)(c1ccccc1)c1cccc2c[n+]3ccccc3cc12 | 34.6% (inactive)
33 | Cc1cc(Cl)c(O)c(-c2cc(-c3ccc([N+](=O)[O-])cc3)c3c(N)[nH]c(=O)nc3n2)c1 | 44.1% (inactive)
34 | Cc1ccccc1N(CC1CO1)CC1CO1 (stereo not given) | 10.2% (inactive)
35 | COc1ccc(CSc2nc3ccccc3nc2-c2cccs2)cc1 | -16.2% (inactive)
36 | CCOc1ccc(NC(=O)C2=C(C)NC(C)=C(C(=O)Nc3ccc(OCC)cc3)C2c2ccc(O)c(OC)c2)cc1 | -17.4% (inactive)
37 | CC(O)c1cc2c(s1)C(=O)c1sccc1C2=O (stereo not given) | 90.6% (active)
38 | Cn1cnc([N+](=O)[O-])c1C(=O)NCc1ccccc1 | -2.5% (inactive)
39 | Cn1c([N+](=O)[O-])cnc1CN1CCN(CCO)CC1 | -2.9% (inactive)
40 | COC(=O)c1c(O)ccc(O)c1C(=O)OC | -15.7% (inactive)

assay: NCI Yeast Anticancer Drug Screen. Data for the mec2-1 strain (AID 157); conditions: S. cerevisiae mec2-1 strain, at 50.0 µM, stronger effect = higher value
In short: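 Each compound was tested on mec2-1 yeast, a strain altered in DNA damage repair or cell cycle control. Growth inhibition is reported relative to vehicle.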

Row | SMILES | growth inhibition
41 | CC(C)Cn1cnc2c(Cl)nc3ccccc3c21 | 20.4% (inactive)
42 | COC(=O)c1nc(N)[nH]c(=O)c1CCCCCc1c(C(=O)OC)nc(N)[nH]c1=O | -0.15% (inactive)
43 | O=C(C(=O)N1CCc2ccccc21)c1c[nH]c2ccccc12 | 2% (inactive)
44 | CC(C)(N)C(=O)O | 24.5% (inactive)
45 | O=C(O)CCSc1ccc([N+](=O)[O-])cc1 | -18.6% (inactive)
46 | O=c1oc2ccc3ccccc3c2c2c1CCCCC2 | -4.05% (inactive)
47 | Cc1cc(C)c(S(=O)(=O)ONC(=O)OC(C)(C)C)c(C)c1 | -3.9% (inactive)
48 | O=C1CC2(CCCc3sccc32)C(=O)N1 (stereo not given) | -1.65% (inactive)
49 | CC1(c2cccc[n+]2Cc2ccccc2S(=O)(=O)[O-])OCCO1 | -3.6% (inactive)
50 | CCCc1cc(-c2ccc(-c3cc(CCC)c(C=O)[nH]3)s2)[nH]c1C=O | -19.6% (inactive)
51 | CCOC(OCC)C(=O)NC(C)c1ccc(O)c(OC)c1 (stereo not given) | 7.95% (inactive)
52 | CCCCCOC(=O)CC(CC(=O)OCCCCC)C(=O)OCCCCC | 5.15% (inactive)
53 | CCOc1ccc(CCC(=O)O)cc1 | -9% (inactive)
54 | O=C(CC(=O)N1N=C(n2ccc3ccccc32)CC1c1ccccc1)Nc1ccccc1Cl (stereo not given) | -13.8% (inactive)
55 | O=C1CSC(c2ccccc2Br)N1c1nncs1 (stereo not given) | -5.7% (inactive)
56 | CC/C(CC(C)CC)=N\O (stereo not given) | -18.2% (inactive)
57 | CCn1c2ccc(C=O)cc2c2cc([N+](=O)[O-])ccc21 | -2.1% (inactive)
58 | CCOc1c(N=Nc2ccccc2C)c(C)nn1C(N)=S | 0.7% (inactive)
59 | On1c(-c2ccccc2)c(-c2c(-c3ccccc3)n(O)c3ccccc23)c2ccccc21 | 6.45% (inactive)
60 | O=C1NC(=O)C(c2ccc(Cl)cc2)N1 (stereo not given) | -10.8% (inactive)

Row | SMILES | growth inhibition
61 | N#CC1(c2ccccc2)C(c2ccccc2)CC(O)(c2ccccc2)C(C(=O)c2ccccc2)C1c1ccccc1 (stereo not given) | 4.75% (inactive)
62 | C/C(Nc1ccc(Cl)cc1)=C1/CCOC1=O | 5.7% (inactive)
63 | CCOC(OCC)n1ncnc1NC(=S)NCc1ccccc1 | -23.6% (inactive)
64 | Fc1ccc(CC(F)F)cc1 | -6.2% (inactive)
65 | CC(=O)N(C)c1ccc(N)cc1 | 25.2% (inactive)
66 | C#CCOC(=O)C(N)CC(N)=O (stereo not given) | -21.9% (inactive)
67 | CCN(CC)CCCn1cnc2ncccc2c1=O | -5.7% (inactive)
68 | COCc1ccccc1P(c1ccccc1COC)c1ccccc1COC | 18.9% (inactive)
69 | COC(=O)C1=C(C(=O)OC)SC(=CC#CC=C2SC(C(=O)OC)=C(C(=O)OC)S2)S1 | -3.35% (inactive)
70 | ClC(=Nc1ccccc1)c1cc(Cl)ccn1 | -1.8% (inactive)
71 | COc1cccc(OC)c1NC(=O)NCCCl | 14.6% (inactive)
72 | O=S(=O)(c1ccccc1)c1cccc2c[n+]3ccccc3cc12 | 9.35% (inactive)
73 | Cc1cc(Cl)c(O)c(-c2cc(-c3ccc([N+](=O)[O-])cc3)c3c(N)[nH]c(=O)nc3n2)c1 | -4.65% (inactive)
74 | Cc1ccccc1N(CC1CO1)CC1CO1 (stereo not given) | -18.1% (inactive)
75 | COc1ccc(CSc2nc3ccccc3nc2-c2cccs2)cc1 | -39.2% (inactive)
76 | CCOc1ccc(NC(=O)C2=C(C)NC(C)=C(C(=O)Nc3ccc(OCC)cc3)C2c2ccc(O)c(OC)c2)cc1 | 3% (inactive)
77 | CC(O)c1cc2c(s1)C(=O)c1sccc1C2=O (stereo not given) | 93.5% (active)
78 | Cn1cnc([N+](=O)[O-])c1C(=O)NCc1ccccc1 | 9.1% (inactive)
79 | Cn1c([N+](=O)[O-])cnc1CN1CCN(CCO)CC1 | -6.95% (inactive)
80 | COC(=O)c1c(O)ccc(O)c1C(=O)OC | -18.4% (inactive)
